From PubChem
CFTR F508del cor: CFTR F508del correction in bronchial cells; CFBE cells, YFP halide quenching; stimulated with forskolin plus potentiator P3; % fluorescence drop versus neutral controls; activity (quench increase), % at 7.58 µM; actives 0.36% (n = 350,000); AID 720511;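 active = mean added fluorescence quench of at least 8% versus neutral control, with both replicates also reaching 8%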;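 note: cells transiently co-express mutant CFTR-F508del with the halide-sensitive YFP; corrector assay measuring rescue of mutant channel to the surface after 24 h compound exposure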
ALR H2O2 inh: blocks human ALR sulfhydryl oxidase activity | P55789 | purified ALR, DTT oxidation, H2O2 HRP-luminol luminescence | inhibition, % (test concentration not listed) | actives 3.8% (n = 290,000) | AID 485317;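 active = mean replicate inhibition above about 79%, with every replicate also reaching it, limit read from the data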
Target sequence (P55789 whole entry, looked up): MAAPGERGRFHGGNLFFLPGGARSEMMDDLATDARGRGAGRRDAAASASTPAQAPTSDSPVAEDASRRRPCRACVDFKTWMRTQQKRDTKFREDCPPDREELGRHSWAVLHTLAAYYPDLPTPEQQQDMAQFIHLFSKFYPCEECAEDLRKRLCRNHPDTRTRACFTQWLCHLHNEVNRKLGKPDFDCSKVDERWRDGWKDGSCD
Env fusion inh: blocks HIV Env-driven cell-cell fusion; actives 1.1% (n = 360,000); HeLa-JRFL Env/CEM21 cell fusion, luciferase; inhibition, % at 12.3 µM;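 active = mean replicate inhibition score of at least 50 and every replicate individually at or above 50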;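 note: 0% = plate neutral controls and 100% = maraviroc near 300 nM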
PglD DTNB: blocks C. jejuni PglD acetyltransferase activity | purified PglD enzyme, DTNB colorimetric CoA detection | inhibition, % at 12.5 µM | actives 0.098% (n = 360,000) | AID 602405; in the data active = inhibition above about 16%, passing the limit was not always enough
Casp6 inh: blocks human caspase-6 cleavage activity; P55212; purified caspase-6, Z-VEID-R110 cleavage fluorescence; inhibition, % at 12.5 µM; actives 0.53% (n = 350,000); AID 686996;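 active = mean inhibition across replicates at least about 35%, with every replicate also reaching that limit, limit read from the data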;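 note: 0% = median of neutral control wells and 100% = no fluorescence left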
Target sequence (P55212 24-179 limits assumed): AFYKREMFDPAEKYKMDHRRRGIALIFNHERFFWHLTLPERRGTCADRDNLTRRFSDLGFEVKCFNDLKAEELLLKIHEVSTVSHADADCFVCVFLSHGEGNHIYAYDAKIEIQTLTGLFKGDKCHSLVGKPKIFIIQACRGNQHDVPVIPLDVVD
Target sequence (P55212 194-293 limits assumed): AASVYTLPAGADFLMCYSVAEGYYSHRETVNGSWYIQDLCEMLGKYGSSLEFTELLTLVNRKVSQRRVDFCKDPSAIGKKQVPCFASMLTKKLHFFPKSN
NSD2 HMT inh: inhibitors of human histone methyltransferase NSD2 | NSD2 peptide methylation, AlphaScreen, 120 min | inhibition, % at 12.5 µM | actives 0.54% (n = 310,000) | AID 743445; in the data active = inhibition above about 50%
Starred values were filed as active, the others as inactive; . = not tested or not shown; [ ] = dose if it differs, or a comment. A selection: hits, their analogues and other compounds. The true share with any hit is near 4.1%.

SMILES	CFTR F508del cor	ALR H2O2 inh	Env fusion inh	PglD DTNB	Casp6 inh	NSD2 HMT inh
Cn1c(N2CCC(C(N)=O)CC2)nc2c1c(=O)n(Cc1ccc(Cl)cc1)c(=O)n2C	.	-4	-2	-4	1	-2
Nc1cccc(S(=O)(=O)Nc2ccccc2)c1	2	-4	10	.	-1	-3
COc1ccc(C2Nc3ccccc3NC3=C2C(=O)CC(C)(C)C3)cc1 (stereo unspecified)	-1	57	2	1	2	-1
O=C(CSc1ncnc2ccccc12)Nc1cccc(S(=O)(=O)N2CCCC2)c1	-2	99*	16	6	0	-10
O=C(Cc1ccccc1)N[C@H]1CC[C@H](CC(=O)N2CCCCC2)O[C@H]1CO	4	.	16[16.7 µM]	1	1	.
Cc1cc(Nc2ccc3c(c2)OCCO3)c2ccccc2n1	1	.	.	.	2	3
C[C@@H]1CN([C@H](C)CO)C(=O)c2cc(NC(=O)Nc3ccccc3)ccc2O[C@@H](C)CCCCO[C@@H]1CN(C)Cc1ccc(C(F)(F)F)cc1	-12	.	58*[16.7 µM]	1	.	.
O=C(NCc1ccco1)c1ccc(Cn2c(=O)c3ccccc3n(Cc3ccc(Cl)cc3)c2=O)cc1	.	-19	119*	-3	.	.
O=C(COC(=O)COc1ccccc1)Nc1ncc([N+](=O)[O-])s1	5	96*	.	.	33	.
C[C@@H](C(=O)Nc1nccs1)N1C(=O)C2CC=CCC2C1=O (stereo partly specified)	-4	-5	-15	-2	1	-1
COc1ccc(-n2c(=S)[nH]c3c(oc4ccccc43)c2=O)cc1	.	93*	-14	0	.	0
Cc1ncc(CO)c(CNc2ccc(-c3nc4ccccc4[nH]3)cc2)c1O	-3	98*	-31	0	0	1
COc1cccc(S(=O)(=O)N[C@@H]2CC[C@@H](CCNC(=O)Cc3ccncc3)O[C@@H]2CO)c1	0	.	-4[16.7 µM]	2	0	.
COc1ccc(Cl)cc1N1C(=O)/C(=C\c2sccc2C)N=C1SCC(=O)NC1CC1	.	81*	9	3	.	-2
COc1ccc(C(=O)Nc2ccc(NC(=O)c3cccc(OC)c3)cn2)cc1	-1	2	3	5	6	-5
Cc1cc(NS(=O)(=O)c2ccc(NC(=O)CSc3nc4ncc(Cl)cc4[nH]3)cc2)nc(C)n1	0	100*	-2	3	0	1
Cc1ccc(S(=O)(=O)N(C)C[C@@H]2Oc3ccc(NS(=O)(=O)c4cn(C)cn4)cc3CC(=O)N([C@@H](C)CO)C[C@H]2C)cc1	-3	.	-13[16.7 µM]	.	.	.
Cc1cc(C)c2nc3sc(=Cc4ccc(-c5ccccc5C(=O)O)o4)c(=O)n3c2c1	-1	.	-33	-1	.	.
CN1C(=O)c2cc(NC(=O)Nc3ccc(Cl)cc3)ccc2OC[C@@H]2O[C@H](CC(=O)O)CC[C@@H]21	-2	.	2[16.7 µM]	1	-2	.
COc1ccc2[nH]c(=O)c(CN(Cc3cccs3)S(=O)(=O)c3cccc4nsnc34)cc2c1	.	.	70*	-6	.	-1
CCCc1cn(CC[C@@H]2CC[C@H](NS(=O)(=O)c3ccccc3Cl)[C@@H](CO)O2)nn1	-1	.	-5[16.7 µM]	-5	-3	.
CCn1c(SCC(=O)Nc2ccc(N3CCOCC3)cc2)nnc1-c1ccco1	3	98*	19	5	3	-2
C/C(=N\Nc1ccc(C(=O)O)cc1)c1ccc(Br)cc1	-8	98*	-3	-3	43*	10
O=C(Nc1ccc(N2CCOCC2)cc1N1CCOCC1)c1ccc(Br)cc1	0	-9	-4	5	-8	-2
Cc1ccc(C(=O)O/N=C(\N)c2ccccn2)cc1	-1	.	62*	-9	.	7
SMILES	CFTR F508del cor	ALR H2O2 inh	Env fusion inh	PglD DTNB	Casp6 inh	NSD2 HMT inh
COc1ccccc1CN1C(=O)c2ccccc2[C@](Cc2ccccc2I)(C(=O)NCc2ccccc2)[C@@H]1c1ccc(CO)cc1	0	.	60*[16.7 µM]	.	.	.
O=C(NCc1ccco1)c1ccccc1F	.	58	-20	4	.	3
CCOC(=O)c1c(C)oc2c1c(C=NCc1ccccn1)c(O)c1ccccc12	-4	.	.	.	60*	.
COc1ccc(/C=N/NC(=O)c2cccnc2)cc1CSc1ccccn1	11*	99*	24	0	-1	0
CCc1c(O)nc(SCC(=O)NCc2ccco2)[nH]c1=O	.	98*	-80	-3	.	0
C[C@@H]1CN([C@@H](C)CO)S(=O)(=O)c2ccc(-c3ccc(F)cc3)cc2O[C@H]1CN(C)C(=O)C1CCCCC1	0	.	67*[16.7 µM]	-3	1	.
CCc1ccc(NC(=O)COC(=O)CCc2nc3cc(S(=O)(=O)N(CC)CC)ccc3n2C)cc1	.	99*	21	-4	.	0
C[C@H]1CN([C@@H](C)CO)C(=O)c2c(c3ccccc3n2C)-c2ccccc2CO[C@@H]1CN(C)C(=O)Cc1ccccc1	-4	.	59*[16.7 µM]	1	-1	.
CCOc1ccc(OCCC(=O)NNC(=O)c2nn(C)c(=O)c3ccccc23)cc1	1	-4	15	-8	6	5
CCN1C(=O)[C@H]2[C@@H](c3ccc(C)cc3)N3C(=O)N(c4cccc(Cl)c4)C(=O)[C@@]3(C)[C@H]2C1=O	1	.	37	4	0	.
C[C@@H]1CN([C@H](C)CO)C(=O)c2cc(C#Cc3ccccn3)cnc2O[C@H]1CN(C)C(=O)c1cnccn1	-1	.	16[16.7 µM]	-2	-1	.
CCC(=O)N(C)C[C@@H]1Oc2ncc(C#CC(C)(C)O)cc2C(=O)N([C@H](C)CO)C[C@H]1C	1	.	-11[16.7 µM]	2	2	.
Cc1noc(C)c1NC(=O)N(C)C[C@H]1OCCCC[C@@H](C)Oc2ccc(N(C)C)cc2C(=O)N([C@H](C)CO)C[C@H]1C	-4	.	-36[16.7 µM]	.	.	.
Cc1ccc(Sc2nc3ccc(C)cn3c(=O)c2/C=N/O)cc1	0	99*	11	0	-4	0
CO[C@@H]1CN(C)C(=O)c2cc(NC(=O)Cc3ccccc3)ccc2OC[C@H](C)N(C(C)=O)C[C@@H]1C	-4	.	11[16.7 µM]	-1	1	.
CC1=NN(Cc2ccccc2)C(=O)C1C(c1ccccc1)C(C#N)C#N (stereo unspecified)	.	98*	-72	-3	.	2
COc1cc(/C=c2\sc3n(c2=O)CCCN=3)ccc1O	.	99*	-258	-8	.	4
CN1c2ccccc2C(C)(C)C12C=Cc1cc(O)ccc1O2 (stereo unspecified)	0	80*	.	-1	-2	4
COc1ccc(S(=O)(=O)N(C)C[C@@H]2OCCCC[C@@H](C)Oc3ccc(NC(=O)NC4CCCCC4)cc3C(=O)N([C@H](C)CO)C[C@@H]2C)cc1	0	.	13[16.7 µM]	-1	0	.
COCCn1cc(C(=O)N2CCN(C)CC2)c2c3ccccc3n(C)c2c1=O	.	-2	-10	5	.	2
COc1ccc(/C=C2/C(=N)N3N=C(CC(=O)N4CCCC4)SC3=NC2=O)cc1OC	-3	11	2	0	-1	-3
CCOC(=O)c1cc2c(=O)n3ccccc3nc2n(Cc2ccco2)c1=NC(=O)c1cccnc1	.	1	20	6	.	5
CN(C)C(=S)Nc1ccc(N2CCOCC2)cc1	-1	99*	-15	3	-2	1
